Screens from PubChem BioAssay.
DUSP3 inh: DUSP3 (human) phosphatase inhibition | recombinant VHR phosphatase, pNPP absorbance | inhibition, % at 13.3 µM | 290,000 tested, 0.52% active; in the data active = inhibition above about 50%
Target sequence (P51452 whole entry, looked up): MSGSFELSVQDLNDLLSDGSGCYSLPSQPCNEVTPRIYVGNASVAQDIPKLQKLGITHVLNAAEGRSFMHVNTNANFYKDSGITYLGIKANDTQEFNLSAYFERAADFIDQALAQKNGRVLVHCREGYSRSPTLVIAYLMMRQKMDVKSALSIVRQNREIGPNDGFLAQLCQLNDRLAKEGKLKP
Anthrax LF prot: blocks Bacillus anthracis lethal factor protease | 360,000 tested, 0.12% active | P15917 | inhibition, % at 10 µM | multiplex microsphere protease cleavage assay, LF
BoNT F protease: BoNT F light chain protease inhibition. Multiplex microsphere protease cleavage assay, flow cytometry. inhibition, % at 10 µM. 360,000 tested, 0.22% active. AID 588497; in the data active = inhibition above about 35%, passing the limit was not always enough; inconclusive = no clear call, values can overlap the other calls
3CLpro inhibitor: SARS-CoV 3CLpro protease inhibition. 290,000 tested, 0.14% active. AID 1706. P0C6X7. recombinant SARS-CoV 3CLpro, quenched FRET peptide cleavage. inhibition, % at 6 µM; in the data active = inhibition above about 12%
BoNT A protease: blocks Botulinum neurotoxin A light chain protease; multiplex microsphere protease substrate cleavage, flow cytometry; inhibition, % at 10 µM; 360,000 tested, 0.17% active; AID 588499
Autofluor counter: counter-screen for toxin protease inhibitors: compound fluorescence; 360,000 tested, 3.1% active; compound autofluorescence counterscreen, microsphere flow cytometry; stronger effect = higher value; AID 624483; fluorescence intensity (concentration not given with the values); in the data active = fluorescence intensity above about 16000; inconclusive = no clear call, values can overlap the other calls
Of the large screens only hits and unclear results are named; the others gave an inactive call. Only some compounds are listed: those with a hit (about 3.9% of all), similar ones and a draw of the others. Cut-off read from the data, not from the text of the source, unless noted: active = inhibition above about 30%; inconclusive = no clear call, values can overlap the other calls; inactive = below that.

COC(=O)c1ccc(NC(=O)c2ccccc2N(C)S(C)(=O)=O)cc1	none
CS(=O)(=O)Nc1ccc(C(=O)NC2CCCC2)cc1	Autofluor counter 20262
O=C1C(Br)=Cc2cccc3cccc1c23	Anthrax LF prot 30, BoNT A protease 59
Cc1nn(-c2ccc(F)cc2)c2sc(C(=O)OCC(=O)N3CCC(C)CC3)cc12	BoNT A protease inconclusive, Autofluor counter 19994
CCOC(=O)c1cc(C)n(Cc2ccc(OCC)c(OC)c2)c1C	Autofluor counter 17147
O=C(NCc1ccco1)c1cc(-c2ccccc2)on1	none
COc1ccc(CN(CCN(C)C)Cc2ccccc2)c(OC)c1	Autofluor counter 20994
CCn1c(=O)cc(OCC(=O)Nc2cc(C)ccn2)c2ccccc21	Autofluor counter 22556
COc1cccc(-c2nnc(SCc3nc4ccccc4[nH]3)n2N)c1	none
CC(=NCCO)c1c(O)n(C2CCCCC2)c(=O)[nH]c1=O	none
COc1ccc2c(C(=O)c3ccc(Cl)cc3)n(CCCC(N)=O)[n+]([O-])c2c1	none (no result: DUSP3 inh, 3CLpro inhibitor)
CCN(CC)S(=O)(=O)c1ccc(Cl)c(NC(=O)CSc2cccc[n+]2[O-])c1	none
Cn1nnc2sc3c(c2c1=O)CCCC3	Autofluor counter 23005
C/C(=N\NC(=S)NC1CCCCC1)c1cccc(C(F)(F)F)c1	none
CCOC(=O)N1CCC(NC(=O)c2cccn3c(=O)c4cc(Br)ccc4nc23)CC1	DUSP3 inh 84, Autofluor counter 18434
CCn1c(SCc2nc3ccccc3c(=O)[nH]2)nnc1-c1cccnc1	BoNT A protease inconclusive, Autofluor counter 23337
CCOc1ccccc1NC(=O)Nc1c(C)n(-c2ccccc2)c(=O)n1C	Autofluor counter 20830
CC(Sc1nnc2ccccn12)C(N)=O (stereo not drawn)	none
CC1(C)Cc2c(sc3nc(-c4cccs4)n(N)c(=O)c23)CO1	BoNT A protease inconclusive, Autofluor counter 21380
CCOC(=O)CNC(=O)C1(c2ccccc2)CCCC1	Autofluor counter 16511
COc1ccc2oc3cc(NCCN(C)C)ccc3c(=O)c2c1	none (no result: DUSP3 inh, 3CLpro inhibitor)
CC(=O)NCCn1ccc2ccccc21	none
CCN(c1ccccc1)S(=O)(=O)c1ccc(N)c(OC)c1	none
COc1ccc(OC)c(NC(=O)Cc2coc3cc(C)cc(C)c23)c1	BoNT A protease inconclusive, Autofluor counter 22476
CCCN(CCC)C(=O)CC(c1ccc(F)cc1)c1ccco1 (stereo not drawn)	none
Cc1ccc(C(C)C)c(OCC(=O)NS(=O)(=O)c2ccc(Cl)cc2)c1	none
Nc1ccc(N2CCN(C(=O)c3ccco3)CC2)cc1	Autofluor counter 20148
Cc1ccc(C(C)NC(=O)c2cccnc2)cc1 (stereo not drawn)	none (no result: DUSP3 inh, 3CLpro inhibitor)
COc1cc(OC)cc(C(=O)NC2CCN(Cc3nnnn3Cc3cccs3)CC2)c1	Autofluor counter 25214
COc1ccc(C(=O)Cc2cc3ccccc3oc2=O)cc1	none
CC(C)C[C@H](NS(=O)(=O)c1ccc(Br)cc1)C(=O)O	Autofluor counter 22565
CCOC(=O)C1=C(CC)Nc2ccccc2N=C1NC(=O)c1ccc(OC)c(S(=O)(=O)N2CCOCC2)c1	none (no result: DUSP3 inh, 3CLpro inhibitor)
COc1ccc(Cn2nnnc2C(c2cc3ccc(OC)cc3[nH]c2=O)N2CCCCCC2)cc1 (stereo not drawn)	Autofluor counter 22040
CC(CC1CC(C)(C)OC1=O)C(=O)Nc1nncs1 (stereo not drawn)	BoNT A protease inconclusive, Autofluor counter 20331
O=C(O)/C=C/c1ccccc1Oc1ccccc1	none
Cc1ccc(N2C(=O)N(CC(=O)NCc3ccc(Cl)cc3)C(=O)C2C)cc1 (stereo not drawn)	none
CCOC(=O)c1[nH]c(C)c(C(=O)C(C)C)c1C	Autofluor counter 16910
CCOc1ccc(-n2c(=O)c3sccc3n(CC(=O)NCc3ccco3)c2=O)cc1	Autofluor counter 19457
Cc1cccc(NC(=O)C(CC(C)C)NC(=O)C2CCC(C)CC2)n1 (stereo not drawn)	none
CCOC(=O)C1=CN(Cc2ccco2)S(=O)(=O)NC1c1ccc(F)c(Cl)c1 (stereo not drawn)	none (no result: DUSP3 inh, 3CLpro inhibitor)
Cc1ccc(N2C(=O)c3n[nH]c(C)c3C2c2ccco2)cc1 (stereo not drawn)	BoNT A protease inconclusive, Autofluor counter 22119
N#CC1=C(N)N(c2ccccc2)C2=C(C(=O)CCC2)C1c1ccsc1 (stereo not drawn)	Autofluor counter 16252
